# Experimental data from publication PMC11062922 (Nature Chemical Biology, 2023).
# Like-named read-outs stand apart in the source and are kept apart here.
# System: PRKD3
# Details: read-out: apparent Kd, n = 1
substance,measurement,setting,value
Lestaurtinib,potency estimated from few doses,"compound concentrations:100 nM and 1000 nM (sheet 'Lestaurtinib' of Supplementary Table 1),run:Lestaurtinib_02422_R1,Plate:MR006",76.7 nM
same,potency estimated from few doses,"compound concentrations:100 nM and 1000 nM (sheet 'Lestaurtinib' of Supplementary Table 1),run:Lestaurtinib_02422_R2,Plate:MR006",42 nM
same,potency estimated from few doses,"compound concentrations:100 nM and 1000 nM (sheet 'Lestaurtinib' of Supplementary Table 1),run:Lestaurtinib_02422_R3,Plate:MR006",81.8 nM
same,potency estimated from few doses,"compound concentrations:100 nM and 1000 nM (sheet 'Lestaurtinib' of Supplementary Table 1),run:Lestaurtinib_02437_R1,Plate:MR007",84 nM
same,potency estimated from few doses,"compound concentrations:100 nM and 1000 nM (sheet 'Lestaurtinib' of Supplementary Table 1),run:Lestaurtinib_02437_R3,Plate:MR007",5.38 nM
same,potency estimated from few doses,"compound concentrations:100 nM and 1000 nM (sheet 'Lestaurtinib' of Supplementary Table 1),run:Lestaurtinib_02438_R1,Plate:MR008",84.2 nM
same,potency estimated from few doses,"compound concentrations:100 nM and 1000 nM (sheet 'Lestaurtinib' of Supplementary Table 1),run:Lestaurtinib_02438_R2,Plate:MR008",51.6 nM
same,potency estimated from few doses,"compound concentrations:100 nM and 1000 nM (sheet 'Lestaurtinib' of Supplementary Table 1),run:Lestaurtinib_02438_R3,Plate:MR008",82.5 nM
same,potency estimated from few doses,"compound concentrations:100 nM and 1000 nM (sheet 'Lestaurtinib' of Supplementary Table 1),run:Lestaurtinib_02443_R1,Plate:MR009",91.7 nM
same,potency estimated from few doses,"compound concentrations:100 nM and 1000 nM (sheet 'Lestaurtinib' of Supplementary Table 1),run:Lestaurtinib_02473_R1,Plate:MR010",77.7 nM
same,potency estimated from few doses,"compound concentrations:100 nM and 1000 nM (sheet 'Lestaurtinib' of Supplementary Table 1),run:Lestaurtinib_02473_R3,Plate:MR010",79.7 nM
same,potency estimated from few doses,"compound concentrations:100 nM and 1000 nM (sheet 'Lestaurtinib' of Supplementary Table 1),run:Lestaurtinib_02482_R1,Plate:MR011",95.2 nM
same,potency estimated from few doses,"compound concentrations:100 nM and 1000 nM (sheet 'Lestaurtinib' of Supplementary Table 1),run:Lestaurtinib_02482_R3,Plate:MR011",132 nM
same,potency estimated from few doses,"compound concentrations:100 nM and 1000 nM (sheet 'Lestaurtinib' of Supplementary Table 1),run:Lestaurtinib_02487_R1,Plate:MR012",90.9 nM
same,potency estimated from few doses,"compound concentrations:100 nM and 1000 nM (sheet 'Lestaurtinib' of Supplementary Table 1),run:Lestaurtinib_02487_R2,Plate:MR012",84.9 nM
same,potency estimated from few doses,"compound concentrations:100 nM and 1000 nM (sheet 'Lestaurtinib' of Supplementary Table 1),run:Lestaurtinib_02487_R3,Plate:MR012",94.1 nM
same,potency estimated from few doses,"compound concentrations:100 nM and 1000 nM (sheet 'Lestaurtinib' of Supplementary Table 1),run:Lestaurtinib_02496_R2,Plate:MR013",79 nM
same,potency estimated from few doses,"compound concentrations:100 nM and 1000 nM (sheet 'Lestaurtinib' of Supplementary Table 1),run:Lestaurtinib_02496_R3,Plate:MR013",79.4 nM
same,potency estimated from few doses,"compound concentrations:100 nM and 1000 nM (sheet 'Lestaurtinib' of Supplementary Table 1),run:Lestaurtinib_02566_R2,Plate:MR014",57.7 nM
same,potency estimated from few doses,"compound concentrations:100 nM and 1000 nM (sheet 'Lestaurtinib' of Supplementary Table 1),run:Lestaurtinib_02566_R3,Plate:MR014",52.9 nM
same,potency estimated from few doses,"compound concentrations:100 nM and 1000 nM (sheet 'Lestaurtinib' of Supplementary Table 1),run:Lestaurtinib_02572_R1,Plate:MR015",45.9 nM
same,potency estimated from few doses,"compound concentrations:100 nM and 1000 nM (sheet 'Lestaurtinib' of Supplementary Table 1),run:Lestaurtinib_02577_R1,Plate:MR016",100 nM
same,potency estimated from few doses,"compound concentrations:100 nM and 1000 nM (sheet 'Lestaurtinib' of Supplementary Table 1),run:Lestaurtinib_02577_R2,Plate:MR016",87.6 nM
same,potency estimated from few doses,"compound concentrations:100 nM and 1000 nM (sheet 'Lestaurtinib' of Supplementary Table 1),run:Lestaurtinib_02577_R3,Plate:MR016",59.2 nM
same,potency estimated from few doses,"compound concentrations:100 nM and 1000 nM (sheet 'Lestaurtinib' of Supplementary Table 1),run:Lestaurtinib_02584_R1,Plate:MR017",95.1 nM
same,potency estimated from few doses,"compound concentrations:100 nM and 1000 nM (sheet 'Lestaurtinib' of Supplementary Table 1),run:Lestaurtinib_02584_R2,Plate:MR017",100 nM
same,potency estimated from few doses,"compound concentrations:100 nM and 1000 nM (sheet 'Lestaurtinib' of Supplementary Table 1),run:Lestaurtinib_02584_R3,Plate:MR017",113 nM
same,potency estimated from few doses,"compound concentrations:100 nM and 1000 nM (sheet 'Lestaurtinib' of Supplementary Table 1),run:Lestaurtinib_02601_R2,Plate:MR018",71.2 nM
same,potency estimated from few doses,"compound concentrations:100 nM and 1000 nM (sheet 'Lestaurtinib' of Supplementary Table 1),run:Lestaurtinib_02601_R3,Plate:MR018",77.1 nM
same,potency estimated from few doses,"compound concentrations:100 nM and 1000 nM (sheet 'Lestaurtinib' of Supplementary Table 1),run:Lestaurtinib_02606_R1,Plate:MR019",69.4 nM
same,potency estimated from few doses,"compound concentrations:100 nM and 1000 nM (sheet 'Lestaurtinib' of Supplementary Table 1),run:Lestaurtinib_02606_R2,Plate:MR019",130 nM
same,potency estimated from few doses,"compound concentrations:100 nM and 1000 nM (sheet 'Lestaurtinib' of Supplementary Table 1),run:Lestaurtinib_02606_R3,Plate:MR019",130 nM
same,potency estimated from few doses,"compound concentrations:100 nM and 1000 nM (sheet 'Lestaurtinib' of Supplementary Table 1),run:Lestaurtinib_02624_R1,Plate:MR020",67.4 nM
same,potency estimated from few doses,"compound concentrations:100 nM and 1000 nM (sheet 'Lestaurtinib' of Supplementary Table 1),run:Lestaurtinib_02624_R2,Plate:MR020",90.4 nM
same,potency estimated from few doses,"compound concentrations:100 nM and 1000 nM (sheet 'Lestaurtinib' of Supplementary Table 1),run:Lestaurtinib_02624_R3,Plate:MR020",79.8 nM
same,potency estimated from few doses,"compound concentrations:100 nM and 1000 nM (sheet 'Lestaurtinib' of Supplementary Table 1),run:Lestaurtinib_02724_R1,Plate:MR021",56.1 nM
same,potency estimated from few doses,"compound concentrations:100 nM and 1000 nM (sheet 'Lestaurtinib' of Supplementary Table 1),run:Lestaurtinib_02724_R2,Plate:MR021",71.1 nM
same,potency estimated from few doses,"compound concentrations:100 nM and 1000 nM (sheet 'Lestaurtinib' of Supplementary Table 1),run:Lestaurtinib_02724_R3,Plate:MR021",59.7 nM
same,potency estimated from few doses,"compound concentrations:100 nM and 1000 nM (sheet 'Lestaurtinib' of Supplementary Table 1),run:Lestaurtinib_02741_R1,Plate:MR023",88.2 nM
same,potency estimated from few doses,"compound concentrations:100 nM and 1000 nM (sheet 'Lestaurtinib' of Supplementary Table 1),run:Lestaurtinib_02741_R2,Plate:MR023",56.3 nM
same,potency estimated from few doses,"compound concentrations:100 nM and 1000 nM (sheet 'Lestaurtinib' of Supplementary Table 1),run:Lestaurtinib_02741_R3,Plate:MR023",88.4 nM
same,potency estimated from few doses,"compound concentrations:100 nM and 1000 nM (sheet 'Lestaurtinib' of Supplementary Table 1),run:Lestaurtinib_02748_R1,Plate:MR024",86 nM
same,potency estimated from few doses,"compound concentrations:100 nM and 1000 nM (sheet 'Lestaurtinib' of Supplementary Table 1),run:Lestaurtinib_02748_R3,Plate:MR024",98 nM
same,potency estimated from few doses,"compound concentrations:100 nM and 1000 nM (sheet 'Lestaurtinib' of Supplementary Table 1),run:Lestaurtinib_02752_R1,Plate:MR025",92.9 nM
same,potency estimated from few doses,"compound concentrations:100 nM and 1000 nM (sheet 'Lestaurtinib' of Supplementary Table 1),run:Lestaurtinib_02752_R3,Plate:MR025",99.3 nM
same,potency estimated from few doses,"compound concentrations:100 nM and 1000 nM (sheet 'Lestaurtinib' of Supplementary Table 1),run:Lestaurtinib_02765_R3,Plate:MR026",82.4 nM
same,potency estimated from few doses,"compound concentrations:100 nM and 1000 nM (sheet 'Lestaurtinib' of Supplementary Table 1),run:Lestaurtinib_02766_R1,Plate:MR027",99.2 nM
